In PubChem BioAssay AID1159580 (chemical genetic matrix, 2015):
Where “and” joins values, the source holds several entries; their conditions need not be identical. Identical values can stand only once. About 2,000 (36%) of roughly 5,500 compounds were called active. Roughly 18% stayed inconclusive and do not appear here. Rule as the data show it: active = normalized growth mostly below about 0.91 (no sharp cut-off); inconclusive = no clear call, values can overlap the other calls; inactive = mostly above about 0.92. The list shows a part of the results.

Experiment: chemical genetic growth profiling, strain panel (AID 1159580);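 also: tested at 20 µM; growth read once vehicle control cultures reached saturation at 30 °C; 1 = growth at the plate median or of vehicle wells; lower values mean less growth of the strain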
Conditions: S. cerevisiae deletion strains, growth OD

Measured: normalized growth

CCC(C(=O)O)c1ccccc1 (configuration not stated)
inactive: locus YAL013W, strain DEP1, stronger effect = lower value 1.01 | locus YAL021C, strain ccr4, stronger effect = lower value 0.973 | locus YAL026C, strain drs2, stronger effect = lower value 0.992 | locus YAL030W, strain snc1, stronger effect = lower value 0.989 | locus YBL061C, strain skt5, stronger effect = lower value 0.999 | locus YBR009C, strain hhf1, stronger effect = lower value 0.991 | locus YBR021W, strain FUR4, stronger effect = lower value 1.01 | locus YBR023C, strain chs3, stronger effect = lower value 0.993 | locus YBR171W, strain sec66, stronger effect = lower value 0.987 | locus YBR229C, strain ROT2, stronger effect = lower value 0.997 | locus YBR231C, strain swc5, stronger effect = lower value 1.01 | locus YBR279W, strain paf1, stronger effect = lower value 1 | locus YCL011C, strain gbp2, stronger effect = lower value 0.979 | locus YCL016C, strain dcc1, stronger effect = lower value 0.982 | locus YCL029C, strain bik1, stronger effect = lower value 1.01 | locus YCL061C, strain MRC1, stronger effect = lower value 0.982 | locus YCL069W, strain vba3, stronger effect = lower value 0.993 | locus YCR088W, strain abp1, stronger effect = lower value 0.988 | locus YDL005C, strain med2, stronger effect = lower value 0.98 | locus YDL035C, strain GPR1, stronger effect = lower value 1.03 | locus YDL040C, strain nat1, stronger effect = lower value 0.988 | locus YDL074C, strain BRE1, stronger effect = lower value 1.02 | locus YDL101C, strain DUN1, stronger effect = lower value 1 | locus YDL134C, strain PPH21, stronger effect = lower value 1 | locus YDL185W, strain tfp1, stronger effect = lower value 0.984 | locus YDL192W, strain arf1, stronger effect = lower value 1 | locus YDR001C, strain nth1, stronger effect = lower value 0.987 | locus YDR069C, strain doa4, stronger effect = lower value 0.999 | locus YDR101C, strain arx1, stronger effect = lower value 0.998 | locus YDR137W, strain rgp1, stronger effect = lower value 0.97 | locus YDR150W, strain NUM1, stronger effect = lower value 1.01 | locus YDR159W, strain sac3, stronger effect = lower value 0.964 | locus YDR162C, strain NBP2, stronger effect = lower value 1.01 | locus YDR195W, strain ref2 0.98 | locus YDR297W, strain sur2, stronger effect = lower value 0.983 | locus YDR318W, strain mcm21, stronger effect = lower value 0.994 | locus YDR334W, strain swr1, stronger effect = lower value 0.975 | locus YDR335W, strain msn5, stronger effect = lower value 1.02 | locus YDR388W, stronger effect = lower value 0.996 | locus YDR392W, strain spt3, stronger effect = lower value 0.991 | locus YDR502C, strain sam2, stronger effect = lower value 1 | locus YEL003W, strain gim4, stronger effect = lower value 0.997 | locus YEL037C, strain rad23, stronger effect = lower value 0.989 | locus YEL061C, strain CIN8 (second series), stronger effect = lower value 0.998 | locus YEL061C, strain CIN8, stronger effect = lower value 1.01 | locus YER015W, strain faa2, stronger effect = lower value 0.992 | locus YER016W, strain bim1, stronger effect = lower value 0.976 | locus YER110C, stronger effect = lower value 1 | locus YER111C, strain swi4, stronger effect = lower value 0.979 | locus YER155C, strain BEM2 (second series), stronger effect = lower value 0.975 | locus YER155C, strain BEM2, stronger effect = lower value 1.01 | locus YER167W, strain BCK2, stronger effect = lower value 1 | locus YFR010W, strain ubp6, stronger effect = lower value 0.995 | locus YGL078C, strain dbp3, stronger effect = lower value 0.979 | locus YGL086W, strain mad1, stronger effect = lower value 0.998 | locus YGL167C, strain pmr1, stronger effect = lower value 1 | locus YGL173C, strain kem1, stronger effect = lower value 0.997 | locus YGL227W, strain vid30, stronger effect = lower value 0.978 | locus YGL240W, strain doc1, stronger effect = lower value 1.02 | locus YGL248W, strain PDE1, stronger effect = lower value 1 | locus YGL253W, strain hxk2, stronger effect = lower value 0.99 | locus YGR078C, strain PAC10, stronger effect = lower value 1.02 | locus YGR135W, strain pre9, stronger effect = lower value 1.03 | locus YGR229C, strain SMI1, stronger effect = lower value 1.01 | locus YGR252W, strain gcn5, stronger effect = lower value 0.976 | locus YHR013C, strain ard1, stronger effect = lower value 0.963 | locus YHR027C, strain rpn1, stronger effect = lower value 1 | locus YHR030C, strain SLT2, stronger effect = lower value 1 and 0.961 | locus YHR079C, strain IRE1 (second series), stronger effect = lower value 1 | locus YHR079C, strain IRE1, stronger effect = lower value 0.959 | locus YHR094C, strain hxt1, stronger effect = lower value 0.997 | locus YHR129C, strain ARP1, stronger effect = lower value 0.995 | locus YHR142W, strain chs7, stronger effect = lower value 1.02 | locus YHR200W, strain rpn10, stronger effect = lower value 1 | locus YIL066C, strain RNR3, stronger effect = lower value 1.01 | locus YIL073C, strain SPO22, stronger effect = lower value 1.03 | locus YIL125W, strain kgd1, stronger effect = lower value 0.971 | locus YIR030C, strain dcg1, stronger effect = lower value 1.01 | locus YJL092W, strain hpr5, stronger effect = lower value 0.979 | locus YJL095W, strain BCK1 (second series), stronger effect = lower value 0.985 | locus YJL095W, strain BCK1, stronger effect = lower value 1.02 and 0.968 | locus YJL115W, strain asf1, stronger effect = lower value 0.984 | locus YJL129C, strain trk1, stronger effect = lower value 0.983 | locus YJL134W, strain LCB3, stronger effect = lower value 1.01 | locus YJL154C, strain vps35, stronger effect = lower value 0.988 | locus YJL164C, strain tpk1, stronger effect = lower value 0.98 | locus YJL166W, strain qcr8, stronger effect = lower value 0.995 | locus YJL168C, strain set2, stronger effect = lower value 0.995 | locus YJL187C, strain SWE1 (second series), stronger effect = lower value 1 | locus YJL187C, strain SWE1, stronger effect = lower value 0.971 | locus YJR043C, strain POL32, stronger effect = lower value 1.03 | locus YJR066W, strain TOR1, stronger effect = lower value 0.887
